Holding throughout (experiment): DAPPL (digital affinity profiling via proximity ligation, sequencing); 10 mM Tris-HCl pH 7.5, 50 mM NaCl, 1 mM DTT, 4% glycerol, room temperature, 30 min; GST-TFs on glutathione beads, 16-mer random dsDNA library, 0.1% formaldehyde crosslink after washing; high values mean tight binding
One experiment addresses T1, ELK1 (Homo sapiens, UniProt P19419 1-428).
T1 sequence: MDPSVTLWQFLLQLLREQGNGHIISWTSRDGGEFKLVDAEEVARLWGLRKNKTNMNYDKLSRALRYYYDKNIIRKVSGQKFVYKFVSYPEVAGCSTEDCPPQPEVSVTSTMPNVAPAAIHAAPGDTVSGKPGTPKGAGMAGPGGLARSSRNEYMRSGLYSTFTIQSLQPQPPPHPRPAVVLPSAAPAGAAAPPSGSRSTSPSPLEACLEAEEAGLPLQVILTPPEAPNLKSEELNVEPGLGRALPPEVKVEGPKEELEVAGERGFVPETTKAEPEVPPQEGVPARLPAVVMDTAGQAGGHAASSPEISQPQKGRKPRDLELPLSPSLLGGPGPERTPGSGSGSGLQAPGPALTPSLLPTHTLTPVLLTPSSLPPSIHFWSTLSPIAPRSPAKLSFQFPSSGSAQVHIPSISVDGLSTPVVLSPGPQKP
As to conditions: protein: recombinant; tags: N-terminal GST; dsDNA, one strand shown. A digest of the protocol:
(§1)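 Human transcription factors carrying a GST fusion were produced in yeast, bound to glutathione beads, tagged with DNA barcodes and pooled together with a tag-only sample. Each pool was held with 200 nmole of a random double-stranded 16-mer DNA library in Tris/NaCl/DTT/glycerol buffer for 30 min at room temperature, then washed, crosslinked in 0.1% formaldehyde, proximity-ligated with BsaI/T4 ligase (1 h, 37 °C), PCR-amplified and sequenced on an Illumina NextSeq500. Binding signal is the read frequency of each hexamer for a given factor divided by its frequency in the tag-only sample.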

Another experiment concerns the target T2, GABPA (Homo sapiens, UniProt Q06546 1-454).
T2 sequence: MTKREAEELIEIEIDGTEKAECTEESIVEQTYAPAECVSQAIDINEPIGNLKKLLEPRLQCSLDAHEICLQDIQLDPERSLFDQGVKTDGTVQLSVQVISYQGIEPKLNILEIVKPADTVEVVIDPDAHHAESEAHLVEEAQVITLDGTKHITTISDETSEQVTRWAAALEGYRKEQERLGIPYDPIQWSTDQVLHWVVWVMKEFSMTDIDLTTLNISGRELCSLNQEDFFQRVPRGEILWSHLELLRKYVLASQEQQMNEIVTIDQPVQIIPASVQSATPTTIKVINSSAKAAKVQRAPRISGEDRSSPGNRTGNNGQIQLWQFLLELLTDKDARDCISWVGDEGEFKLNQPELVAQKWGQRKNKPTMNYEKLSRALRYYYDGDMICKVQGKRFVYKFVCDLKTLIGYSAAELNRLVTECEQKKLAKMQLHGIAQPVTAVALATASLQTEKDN
Conditions: protein: recombinant; tags: N-terminal GST; dsDNA, one strand shown. A digest of the protocol:
as §1

The target of another experiment is T3, ERG (Homo sapiens, UniProt P11308 1-479).
T3 sequence: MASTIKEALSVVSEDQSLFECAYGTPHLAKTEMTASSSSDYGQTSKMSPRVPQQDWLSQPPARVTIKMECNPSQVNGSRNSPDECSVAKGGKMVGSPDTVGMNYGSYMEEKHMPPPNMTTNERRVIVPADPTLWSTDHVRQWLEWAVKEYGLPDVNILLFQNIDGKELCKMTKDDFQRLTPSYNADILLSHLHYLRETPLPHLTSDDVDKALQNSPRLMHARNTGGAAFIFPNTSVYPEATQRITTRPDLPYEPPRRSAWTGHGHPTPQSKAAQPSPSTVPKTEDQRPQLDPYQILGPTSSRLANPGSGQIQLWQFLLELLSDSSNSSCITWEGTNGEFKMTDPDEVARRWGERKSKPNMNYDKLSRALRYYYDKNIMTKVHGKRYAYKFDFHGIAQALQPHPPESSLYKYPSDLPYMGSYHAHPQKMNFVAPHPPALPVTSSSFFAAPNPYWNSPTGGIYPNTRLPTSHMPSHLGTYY
Conditions: protein: recombinant; tags: N-terminal GST; dsDNA, one strand shown. In outline:
as §1

Another experiment has as its target ELF1 (Homo sapiens, UniProt P32519 1-619). Conditions: protein: recombinant; tags: N-terminal GST; dsDNA, one strand shown. In outline: as §1
Another experiment concerns the target T4, EHF (Homo sapiens, UniProt Q9NZC4 1-300).
T4 sequence: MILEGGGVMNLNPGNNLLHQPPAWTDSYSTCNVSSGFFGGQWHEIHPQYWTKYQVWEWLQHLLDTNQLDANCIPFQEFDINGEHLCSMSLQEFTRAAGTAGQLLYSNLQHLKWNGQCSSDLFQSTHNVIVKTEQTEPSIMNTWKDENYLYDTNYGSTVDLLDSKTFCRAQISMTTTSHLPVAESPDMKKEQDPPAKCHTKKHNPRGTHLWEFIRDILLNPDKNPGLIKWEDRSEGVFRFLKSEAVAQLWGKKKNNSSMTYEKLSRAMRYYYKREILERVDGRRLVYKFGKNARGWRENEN
Conditions: protein: recombinant; tags: N-terminal GST; dsDNA, one strand shown. A digest of the protocol: as §1

The target of another experiment is SPIB (Homo sapiens, UniProt Q01892 1-262). Conditions: protein: recombinant; tags: N-terminal GST; dsDNA, one strand shown. In outline: as §1
The target of another experiment is HSF1 (Homo sapiens, UniProt Q00613 1-529). As to conditions: protein: recombinant; tags: N-terminal GST; chain copies: 3; dsDNA, one strand shown. In outline: as §1
A further experiment concerns the target ELF4 (Homo sapiens, UniProt Q99607 1-663). Conditions: protein: recombinant; tags: N-terminal GST; dsDNA, one strand shown. In outline:
as §1

The target of another experiment is T5, ELK4 (Homo sapiens, UniProt P28324-2 1-405).
T5 sequence: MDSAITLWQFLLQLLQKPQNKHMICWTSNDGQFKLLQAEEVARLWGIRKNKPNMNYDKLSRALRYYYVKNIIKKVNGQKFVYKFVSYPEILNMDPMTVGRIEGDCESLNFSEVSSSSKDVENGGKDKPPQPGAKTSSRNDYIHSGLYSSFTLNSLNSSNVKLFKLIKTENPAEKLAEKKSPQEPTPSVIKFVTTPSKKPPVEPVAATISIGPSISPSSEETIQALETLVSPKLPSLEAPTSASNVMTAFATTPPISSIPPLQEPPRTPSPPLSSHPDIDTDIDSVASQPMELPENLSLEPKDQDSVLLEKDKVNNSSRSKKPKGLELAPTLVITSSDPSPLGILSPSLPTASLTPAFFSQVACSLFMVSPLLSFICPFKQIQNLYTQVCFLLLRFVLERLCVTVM
Conditions: protein: recombinant; tags: N-terminal GST; dsDNA, one strand shown. A digest of the protocol: as §1

ELF1, sequence (P32519 whole entry): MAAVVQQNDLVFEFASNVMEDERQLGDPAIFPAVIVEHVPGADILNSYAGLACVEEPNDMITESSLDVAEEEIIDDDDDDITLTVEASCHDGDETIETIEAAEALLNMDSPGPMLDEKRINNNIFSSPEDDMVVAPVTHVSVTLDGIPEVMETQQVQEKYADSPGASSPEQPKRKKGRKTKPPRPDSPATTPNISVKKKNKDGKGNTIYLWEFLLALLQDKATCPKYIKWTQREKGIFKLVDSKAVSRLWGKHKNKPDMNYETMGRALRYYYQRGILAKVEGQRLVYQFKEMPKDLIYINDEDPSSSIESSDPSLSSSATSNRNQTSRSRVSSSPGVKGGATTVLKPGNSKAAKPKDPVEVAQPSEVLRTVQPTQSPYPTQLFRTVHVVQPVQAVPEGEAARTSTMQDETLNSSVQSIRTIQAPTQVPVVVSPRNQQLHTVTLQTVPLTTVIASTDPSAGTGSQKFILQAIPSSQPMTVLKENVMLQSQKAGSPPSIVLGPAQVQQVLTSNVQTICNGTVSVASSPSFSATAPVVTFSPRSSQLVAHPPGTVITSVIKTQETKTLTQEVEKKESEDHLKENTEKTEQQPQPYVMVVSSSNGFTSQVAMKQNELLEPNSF
SPIB, sequence (Q01892 whole entry): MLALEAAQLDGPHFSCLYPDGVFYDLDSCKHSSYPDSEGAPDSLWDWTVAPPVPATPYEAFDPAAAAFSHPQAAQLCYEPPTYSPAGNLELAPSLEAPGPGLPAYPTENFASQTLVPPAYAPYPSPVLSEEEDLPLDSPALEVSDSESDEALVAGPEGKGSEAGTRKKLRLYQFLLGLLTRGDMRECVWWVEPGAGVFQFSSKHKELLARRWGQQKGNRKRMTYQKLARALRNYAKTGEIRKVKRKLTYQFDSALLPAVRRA
HSF1, sequence (Q00613 whole entry): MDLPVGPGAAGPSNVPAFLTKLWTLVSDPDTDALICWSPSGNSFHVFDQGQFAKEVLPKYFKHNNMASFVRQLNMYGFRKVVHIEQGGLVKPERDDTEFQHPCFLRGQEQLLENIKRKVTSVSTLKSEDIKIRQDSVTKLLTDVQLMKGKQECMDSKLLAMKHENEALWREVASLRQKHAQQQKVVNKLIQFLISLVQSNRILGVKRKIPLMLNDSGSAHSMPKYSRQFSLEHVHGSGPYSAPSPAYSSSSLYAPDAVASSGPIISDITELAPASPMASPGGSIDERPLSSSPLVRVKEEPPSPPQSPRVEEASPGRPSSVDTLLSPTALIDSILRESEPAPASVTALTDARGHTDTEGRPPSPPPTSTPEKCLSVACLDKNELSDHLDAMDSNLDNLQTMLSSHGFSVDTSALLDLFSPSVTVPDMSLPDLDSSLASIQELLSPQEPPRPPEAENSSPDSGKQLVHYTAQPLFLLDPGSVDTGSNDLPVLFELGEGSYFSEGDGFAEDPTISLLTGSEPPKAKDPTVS
ELF4, sequence (Q99607 whole entry): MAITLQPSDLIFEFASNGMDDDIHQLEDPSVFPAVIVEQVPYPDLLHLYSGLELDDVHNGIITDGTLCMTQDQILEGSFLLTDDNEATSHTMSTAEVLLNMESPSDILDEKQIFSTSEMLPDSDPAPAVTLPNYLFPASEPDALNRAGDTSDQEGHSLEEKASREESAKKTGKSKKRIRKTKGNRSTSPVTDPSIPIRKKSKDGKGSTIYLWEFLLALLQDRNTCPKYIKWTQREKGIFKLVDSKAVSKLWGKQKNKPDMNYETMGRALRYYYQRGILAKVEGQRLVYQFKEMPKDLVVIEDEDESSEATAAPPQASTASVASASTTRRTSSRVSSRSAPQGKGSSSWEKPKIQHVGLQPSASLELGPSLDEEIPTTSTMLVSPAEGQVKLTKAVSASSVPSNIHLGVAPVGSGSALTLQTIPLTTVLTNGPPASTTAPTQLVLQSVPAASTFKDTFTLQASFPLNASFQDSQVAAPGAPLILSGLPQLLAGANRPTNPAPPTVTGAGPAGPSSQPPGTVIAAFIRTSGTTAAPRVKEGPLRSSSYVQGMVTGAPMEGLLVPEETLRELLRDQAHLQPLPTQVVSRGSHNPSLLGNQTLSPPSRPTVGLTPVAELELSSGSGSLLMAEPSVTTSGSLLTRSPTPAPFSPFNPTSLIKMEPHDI

Consider GCGAAT, for which the binding signal is 1.07 fold enrichment (6-mer frequency, TF over GST control) in the experiment with ELK1; 1.05 fold enrichment (6-mer frequency, TF over GST control) with GABPA; 1.08 fold enrichment (6-mer frequency, TF over GST control) in the experiment with ERG; 1.11 fold enrichment (6-mer frequency, TF over GST control) with ELF1; 1.17 fold enrichment (6-mer frequency, TF over GST control) with EHF; 1 fold enrichment (6-mer frequency, TF over GST control) in the experiment with SPIB. Also, the binding signal with HSF1 was 1.27 fold enrichment (6-mer frequency, TF over GST control); with ELF4 it was 1.02 fold enrichment (6-mer frequency, TF over GST control); in the experiment with ELK4, 1.17 fold enrichment (6-mer frequency, TF over GST control).

Values taken from PMC7862700, “An all-to-all approach to the identification of sequence-specific readers for epigenetic DNA modifications on cytosine”.
